The record followed here is article PMC7862700, “An all-to-all approach to the identification of sequence-specific readers for epigenetic DNA modifications on cytosine”.

Holding throughout (experiment): DAPPL (digital affinity profiling via proximity ligation, sequencing); 10 mM Tris-HCl pH 7.5, 50 mM NaCl, 1 mM DTT, 4% glycerol, room temperature, 30 min; GST-TFs on glutathione beads, 16-mer random dsDNA library, 0.1% formaldehyde crosslink after washing; high values mean tight binding
The target of one experiment is T1, FEV (Homo sapiens, UniProt Q99581 1-238).
T1 sequence: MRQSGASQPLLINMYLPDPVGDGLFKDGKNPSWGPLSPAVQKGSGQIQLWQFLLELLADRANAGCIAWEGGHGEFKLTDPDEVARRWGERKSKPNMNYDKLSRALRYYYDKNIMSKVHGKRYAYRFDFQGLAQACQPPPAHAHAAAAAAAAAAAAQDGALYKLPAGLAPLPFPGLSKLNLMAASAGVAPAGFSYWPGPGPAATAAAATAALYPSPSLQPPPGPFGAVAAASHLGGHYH
Particulars: protein: recombinant; tags: N-terminal GST; dsDNA, one strand shown. The method, boiled down:
(§1)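 Binding signal is each hexamer's read frequency for a factor divided by its frequency in the tag-only sample. The factors were GST-fused human transcription factors from yeast, captured on glutathione beads, DNA-barcoded and pooled with that sample. Pools were incubated with 200 nmole of a random double-stranded 16-mer DNA library in Tris/NaCl/DTT/glycerol buffer at room temperature for 30 min, then washed, crosslinked with 0.1% formaldehyde, proximity-ligated with BsaI/T4 ligase (1 h, 37 °C), PCR-amplified and sequenced on an Illumina NextSeq500.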

In another experiment the target is ETV5 (Homo sapiens, UniProt P41161 1-510). Particulars: protein: recombinant; tags: N-terminal GST; dsDNA, one strand shown. The method, boiled down:
as §1

For another experiment, the target named is HSF1 (Homo sapiens, UniProt Q00613 1-529). The conditions noted are these: protein: recombinant; tags: N-terminal GST; chain copies: 3; dsDNA, one strand shown. The method in brief:
as §1

The target of the next experiment is T2, SPIC (Homo sapiens, UniProt Q8N5J4 1-248).
T2 sequence: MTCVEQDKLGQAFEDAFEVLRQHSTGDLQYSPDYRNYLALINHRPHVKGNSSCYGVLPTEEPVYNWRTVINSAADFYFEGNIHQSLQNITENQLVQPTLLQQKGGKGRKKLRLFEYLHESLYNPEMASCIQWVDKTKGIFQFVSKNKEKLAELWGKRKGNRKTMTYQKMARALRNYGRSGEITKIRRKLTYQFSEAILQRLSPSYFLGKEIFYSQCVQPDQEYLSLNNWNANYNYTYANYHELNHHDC
The conditions noted are these: protein: recombinant; tags: N-terminal GST; dsDNA, one strand shown. The method, boiled down:
as §1

A further experiment addresses ELF4 (Homo sapiens, UniProt Q99607 1-663). The conditions noted are these: protein: recombinant; tags: N-terminal GST; dsDNA, one strand shown. The method, boiled down: as §1
Another experiment concerns the target T3, ELK4 (Homo sapiens, UniProt P28324-2 1-405).
T3 sequence: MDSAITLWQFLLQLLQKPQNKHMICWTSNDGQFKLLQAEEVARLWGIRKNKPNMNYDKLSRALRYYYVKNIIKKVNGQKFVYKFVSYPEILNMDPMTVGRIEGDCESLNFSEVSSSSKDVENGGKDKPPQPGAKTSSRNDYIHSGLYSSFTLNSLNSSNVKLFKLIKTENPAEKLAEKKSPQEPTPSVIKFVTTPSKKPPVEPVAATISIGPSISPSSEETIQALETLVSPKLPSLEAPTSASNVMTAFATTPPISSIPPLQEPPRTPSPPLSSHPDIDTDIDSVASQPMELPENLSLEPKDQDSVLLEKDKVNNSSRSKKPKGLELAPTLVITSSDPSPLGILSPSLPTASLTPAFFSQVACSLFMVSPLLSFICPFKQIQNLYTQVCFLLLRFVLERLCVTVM
The conditions noted are these: protein: recombinant; tags: N-terminal GST; dsDNA, one strand shown. The method in brief:
as §1

The target in a further experiment is T4, ETV2 (Homo sapiens, UniProt O00321 1-342).
T4 sequence: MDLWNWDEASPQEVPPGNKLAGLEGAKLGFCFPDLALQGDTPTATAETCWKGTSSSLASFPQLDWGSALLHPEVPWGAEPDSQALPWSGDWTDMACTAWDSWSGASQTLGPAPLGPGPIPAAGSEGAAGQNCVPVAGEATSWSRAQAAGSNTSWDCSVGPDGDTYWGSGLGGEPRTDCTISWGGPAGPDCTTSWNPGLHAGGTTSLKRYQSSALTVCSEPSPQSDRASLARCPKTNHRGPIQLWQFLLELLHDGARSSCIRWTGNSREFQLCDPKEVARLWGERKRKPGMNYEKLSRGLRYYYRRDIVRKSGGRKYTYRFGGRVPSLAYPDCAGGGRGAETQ
Particulars: protein: recombinant; tags: N-terminal GST; dsDNA, one strand shown. The method, boiled down: as §1

The target in another experiment is T5, ELF3 (Homo sapiens, UniProt P78545 1-371).
T5 sequence: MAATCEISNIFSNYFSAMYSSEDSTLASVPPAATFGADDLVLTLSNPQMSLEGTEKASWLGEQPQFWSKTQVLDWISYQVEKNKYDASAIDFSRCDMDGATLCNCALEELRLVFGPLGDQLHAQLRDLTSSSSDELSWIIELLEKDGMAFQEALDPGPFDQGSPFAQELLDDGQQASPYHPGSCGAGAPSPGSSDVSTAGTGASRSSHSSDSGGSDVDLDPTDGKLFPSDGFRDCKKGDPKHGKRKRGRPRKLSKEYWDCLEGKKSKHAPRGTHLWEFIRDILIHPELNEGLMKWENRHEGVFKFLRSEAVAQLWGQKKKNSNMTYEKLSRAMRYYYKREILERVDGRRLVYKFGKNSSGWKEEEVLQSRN
The conditions noted are these: protein: recombinant; tags: N-terminal GST; dsDNA, one strand shown. The method, boiled down: as §1

The target in a further experiment is CRX (Homo sapiens, UniProt O43186 1-299). The conditions noted are these: protein: recombinant; tags: N-terminal GST; dsDNA, one strand shown. The method in brief: as §1
CRX, sequence (O43186 whole entry): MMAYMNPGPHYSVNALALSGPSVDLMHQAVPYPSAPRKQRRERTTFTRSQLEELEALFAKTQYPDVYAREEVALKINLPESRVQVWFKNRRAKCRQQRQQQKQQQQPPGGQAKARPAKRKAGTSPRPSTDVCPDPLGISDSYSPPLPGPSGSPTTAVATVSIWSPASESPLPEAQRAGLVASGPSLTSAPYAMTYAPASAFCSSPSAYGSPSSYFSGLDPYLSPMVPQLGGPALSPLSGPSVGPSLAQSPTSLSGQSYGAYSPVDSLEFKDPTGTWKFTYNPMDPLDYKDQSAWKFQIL
The target in another experiment is ETV1 (Homo sapiens, UniProt P50549 1-477). The conditions noted are these: protein: recombinant; tags: N-terminal GST; dsDNA, one strand shown. The method in brief: as §1
ETV1, sequence (P50549 whole entry): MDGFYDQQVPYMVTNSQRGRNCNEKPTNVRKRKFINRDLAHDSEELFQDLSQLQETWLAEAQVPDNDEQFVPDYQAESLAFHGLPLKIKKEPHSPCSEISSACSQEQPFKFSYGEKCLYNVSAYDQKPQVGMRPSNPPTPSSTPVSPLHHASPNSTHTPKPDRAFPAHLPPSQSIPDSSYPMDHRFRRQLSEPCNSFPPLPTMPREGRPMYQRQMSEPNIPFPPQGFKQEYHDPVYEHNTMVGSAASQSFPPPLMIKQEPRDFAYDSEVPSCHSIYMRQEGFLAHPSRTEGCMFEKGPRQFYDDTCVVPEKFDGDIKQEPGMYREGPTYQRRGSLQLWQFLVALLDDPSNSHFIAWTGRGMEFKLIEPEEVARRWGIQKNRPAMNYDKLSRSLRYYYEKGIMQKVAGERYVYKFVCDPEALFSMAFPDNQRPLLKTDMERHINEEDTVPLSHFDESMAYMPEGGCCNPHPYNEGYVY
Another experiment has as its target T6, ERF (Homo sapiens, UniProt P50548 1-548).
T6 sequence: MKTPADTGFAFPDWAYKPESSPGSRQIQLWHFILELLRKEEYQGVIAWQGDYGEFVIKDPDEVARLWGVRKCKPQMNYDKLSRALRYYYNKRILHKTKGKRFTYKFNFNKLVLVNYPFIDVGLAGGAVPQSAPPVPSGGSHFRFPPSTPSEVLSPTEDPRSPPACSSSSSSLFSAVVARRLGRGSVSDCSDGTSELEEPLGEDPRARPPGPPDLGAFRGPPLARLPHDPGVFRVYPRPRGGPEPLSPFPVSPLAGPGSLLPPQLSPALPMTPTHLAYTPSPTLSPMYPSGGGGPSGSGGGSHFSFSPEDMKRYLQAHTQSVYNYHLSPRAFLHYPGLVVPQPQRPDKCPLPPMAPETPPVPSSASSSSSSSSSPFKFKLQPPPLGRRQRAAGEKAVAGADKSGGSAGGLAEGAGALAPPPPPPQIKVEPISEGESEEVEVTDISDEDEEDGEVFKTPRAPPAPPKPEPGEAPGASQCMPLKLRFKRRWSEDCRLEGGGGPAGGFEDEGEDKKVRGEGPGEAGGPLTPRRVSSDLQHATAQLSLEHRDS
Particulars: protein: recombinant; tags: N-terminal GST; dsDNA, one strand shown. The method in brief: as §1

Another experiment deals with T7, ETV3L (Homo sapiens, UniProt Q6ZN32 1-361).
T7 sequence: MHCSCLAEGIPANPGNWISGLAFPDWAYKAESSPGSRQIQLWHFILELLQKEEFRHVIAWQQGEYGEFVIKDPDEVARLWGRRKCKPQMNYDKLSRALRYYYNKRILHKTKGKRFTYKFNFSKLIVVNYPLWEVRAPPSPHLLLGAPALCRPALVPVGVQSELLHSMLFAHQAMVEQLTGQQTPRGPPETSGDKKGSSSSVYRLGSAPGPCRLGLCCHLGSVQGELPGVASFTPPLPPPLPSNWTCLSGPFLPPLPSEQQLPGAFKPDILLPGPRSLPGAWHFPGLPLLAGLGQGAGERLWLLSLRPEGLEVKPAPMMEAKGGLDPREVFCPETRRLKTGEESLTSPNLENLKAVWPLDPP
The conditions noted are these: protein: recombinant; tags: N-terminal GST; dsDNA, one strand shown. The method in brief:
as §1

Another experiment has as its target T8, ETS2 (Homo sapiens, UniProt P15036 1-469).
T8 sequence: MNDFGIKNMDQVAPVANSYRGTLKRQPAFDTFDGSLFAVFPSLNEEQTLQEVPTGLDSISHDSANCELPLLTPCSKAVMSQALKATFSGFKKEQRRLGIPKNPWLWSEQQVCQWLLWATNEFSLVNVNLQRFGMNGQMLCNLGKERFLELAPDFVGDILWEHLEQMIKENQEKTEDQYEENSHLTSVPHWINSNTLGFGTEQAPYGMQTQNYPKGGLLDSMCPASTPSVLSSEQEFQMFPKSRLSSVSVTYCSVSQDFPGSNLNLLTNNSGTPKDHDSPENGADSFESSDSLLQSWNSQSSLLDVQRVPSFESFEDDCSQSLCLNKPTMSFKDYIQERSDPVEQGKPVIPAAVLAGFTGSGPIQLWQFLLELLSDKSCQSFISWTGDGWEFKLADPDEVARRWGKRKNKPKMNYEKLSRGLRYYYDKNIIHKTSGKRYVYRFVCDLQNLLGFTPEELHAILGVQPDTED
The conditions noted are these: protein: recombinant; tags: N-terminal GST; dsDNA, one strand shown. The method, boiled down:
as §1

The target of a further experiment is T9, SPDEF (Homo sapiens, UniProt O95238 1-335).
T9 sequence: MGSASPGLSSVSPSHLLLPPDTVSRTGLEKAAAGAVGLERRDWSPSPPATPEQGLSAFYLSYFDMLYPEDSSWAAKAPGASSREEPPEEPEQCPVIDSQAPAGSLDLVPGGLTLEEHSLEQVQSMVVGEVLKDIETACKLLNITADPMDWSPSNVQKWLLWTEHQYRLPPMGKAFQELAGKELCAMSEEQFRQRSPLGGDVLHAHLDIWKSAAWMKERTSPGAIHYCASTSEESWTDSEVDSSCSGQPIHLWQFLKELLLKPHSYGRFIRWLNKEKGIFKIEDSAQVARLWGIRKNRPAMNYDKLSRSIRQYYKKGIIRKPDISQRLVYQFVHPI
Particulars: protein: recombinant; tags: N-terminal GST; dsDNA, one strand shown. The method, boiled down: as §1

The target in a further experiment is T10, ETV7 (Homo sapiens, UniProt Q9Y603 1-341).
T10 sequence: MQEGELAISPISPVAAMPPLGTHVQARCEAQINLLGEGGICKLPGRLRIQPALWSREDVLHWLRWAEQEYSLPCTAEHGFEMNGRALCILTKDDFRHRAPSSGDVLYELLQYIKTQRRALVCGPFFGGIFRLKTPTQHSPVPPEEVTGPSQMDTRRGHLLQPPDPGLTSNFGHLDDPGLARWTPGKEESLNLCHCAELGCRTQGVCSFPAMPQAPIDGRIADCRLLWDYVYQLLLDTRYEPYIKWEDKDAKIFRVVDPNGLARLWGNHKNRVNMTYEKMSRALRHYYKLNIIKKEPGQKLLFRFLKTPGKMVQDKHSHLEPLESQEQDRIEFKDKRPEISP
The conditions noted are these: protein: recombinant; tags: N-terminal GST; dsDNA, one strand shown. The method in brief:
as §1

The target in a further experiment is T11, ELF5 (Homo sapiens, UniProt Q9UKW6-2 1-255).
T11 sequence: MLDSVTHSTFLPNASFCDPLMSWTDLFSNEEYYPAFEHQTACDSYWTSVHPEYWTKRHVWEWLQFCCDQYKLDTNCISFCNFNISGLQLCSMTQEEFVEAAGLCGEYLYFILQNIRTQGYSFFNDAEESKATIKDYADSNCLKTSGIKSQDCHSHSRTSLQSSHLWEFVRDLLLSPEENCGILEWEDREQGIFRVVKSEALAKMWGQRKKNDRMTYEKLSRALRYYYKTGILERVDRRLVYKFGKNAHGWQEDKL
The conditions noted are these: protein: recombinant; tags: N-terminal GST; dsDNA, one strand shown. The method, boiled down: as §1

A further experiment addresses T12, ETV3 (Homo sapiens, UniProt P41162-2 1-143).
T12 sequence: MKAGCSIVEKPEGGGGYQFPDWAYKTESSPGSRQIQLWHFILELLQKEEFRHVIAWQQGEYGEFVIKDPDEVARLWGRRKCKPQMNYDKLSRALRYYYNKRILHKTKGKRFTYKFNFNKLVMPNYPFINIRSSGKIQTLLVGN
The conditions noted are these: protein: recombinant; tags: N-terminal GST; dsDNA, one strand shown. The method in brief: as §1

For the next experiment, the target named is ETV6 (Homo sapiens, UniProt P41212 1-452). The conditions noted are these: protein: recombinant; tags: N-terminal GST; dsDNA, one strand shown. The method in brief:
as §1

ETV5, sequence (P41161 whole entry): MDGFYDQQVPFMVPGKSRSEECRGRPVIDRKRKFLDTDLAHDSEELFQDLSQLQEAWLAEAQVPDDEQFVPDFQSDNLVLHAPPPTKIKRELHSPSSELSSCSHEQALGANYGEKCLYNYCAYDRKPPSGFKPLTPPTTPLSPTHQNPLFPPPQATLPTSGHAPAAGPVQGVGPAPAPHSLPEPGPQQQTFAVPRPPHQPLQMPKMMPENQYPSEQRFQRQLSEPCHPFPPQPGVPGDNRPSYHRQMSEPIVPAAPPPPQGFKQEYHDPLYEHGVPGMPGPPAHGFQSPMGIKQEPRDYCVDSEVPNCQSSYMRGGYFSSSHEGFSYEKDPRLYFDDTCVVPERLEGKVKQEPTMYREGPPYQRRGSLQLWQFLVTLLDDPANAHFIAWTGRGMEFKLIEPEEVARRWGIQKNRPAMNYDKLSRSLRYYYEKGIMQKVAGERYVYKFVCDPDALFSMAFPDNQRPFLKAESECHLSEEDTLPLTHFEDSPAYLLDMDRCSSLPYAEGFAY
ELF4, sequence (Q99607 whole entry): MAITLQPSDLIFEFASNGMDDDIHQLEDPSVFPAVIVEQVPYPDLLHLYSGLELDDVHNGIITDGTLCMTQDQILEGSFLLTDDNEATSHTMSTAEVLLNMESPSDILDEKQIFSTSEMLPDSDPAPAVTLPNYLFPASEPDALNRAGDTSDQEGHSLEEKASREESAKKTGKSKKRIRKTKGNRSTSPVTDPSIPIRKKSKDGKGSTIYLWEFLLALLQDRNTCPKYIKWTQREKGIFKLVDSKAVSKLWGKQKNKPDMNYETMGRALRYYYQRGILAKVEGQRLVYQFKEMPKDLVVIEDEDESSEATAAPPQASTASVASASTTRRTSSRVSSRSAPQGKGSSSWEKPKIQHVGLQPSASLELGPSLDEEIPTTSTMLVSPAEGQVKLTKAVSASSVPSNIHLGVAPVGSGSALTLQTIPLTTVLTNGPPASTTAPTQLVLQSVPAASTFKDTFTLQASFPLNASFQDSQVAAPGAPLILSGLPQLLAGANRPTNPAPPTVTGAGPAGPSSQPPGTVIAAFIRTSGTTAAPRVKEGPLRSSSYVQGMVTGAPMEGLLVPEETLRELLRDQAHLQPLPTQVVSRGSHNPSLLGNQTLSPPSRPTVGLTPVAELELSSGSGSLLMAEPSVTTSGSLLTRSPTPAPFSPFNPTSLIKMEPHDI
HSF1, sequence (Q00613 whole entry): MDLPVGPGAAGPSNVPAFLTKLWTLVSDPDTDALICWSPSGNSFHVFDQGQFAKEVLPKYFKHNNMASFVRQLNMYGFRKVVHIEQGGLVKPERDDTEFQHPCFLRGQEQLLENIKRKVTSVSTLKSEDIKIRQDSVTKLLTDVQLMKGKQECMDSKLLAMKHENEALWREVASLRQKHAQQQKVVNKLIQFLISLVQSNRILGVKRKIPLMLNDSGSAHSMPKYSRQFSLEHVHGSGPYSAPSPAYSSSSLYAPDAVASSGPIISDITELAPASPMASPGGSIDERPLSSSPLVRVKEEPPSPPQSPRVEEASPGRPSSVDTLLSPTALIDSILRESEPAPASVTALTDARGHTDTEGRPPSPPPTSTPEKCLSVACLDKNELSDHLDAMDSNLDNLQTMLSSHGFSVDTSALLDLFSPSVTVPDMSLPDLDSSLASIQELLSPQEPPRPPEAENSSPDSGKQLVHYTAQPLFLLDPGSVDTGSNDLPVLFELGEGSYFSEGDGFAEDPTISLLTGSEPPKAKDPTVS
ETV6, sequence (P41212 whole entry): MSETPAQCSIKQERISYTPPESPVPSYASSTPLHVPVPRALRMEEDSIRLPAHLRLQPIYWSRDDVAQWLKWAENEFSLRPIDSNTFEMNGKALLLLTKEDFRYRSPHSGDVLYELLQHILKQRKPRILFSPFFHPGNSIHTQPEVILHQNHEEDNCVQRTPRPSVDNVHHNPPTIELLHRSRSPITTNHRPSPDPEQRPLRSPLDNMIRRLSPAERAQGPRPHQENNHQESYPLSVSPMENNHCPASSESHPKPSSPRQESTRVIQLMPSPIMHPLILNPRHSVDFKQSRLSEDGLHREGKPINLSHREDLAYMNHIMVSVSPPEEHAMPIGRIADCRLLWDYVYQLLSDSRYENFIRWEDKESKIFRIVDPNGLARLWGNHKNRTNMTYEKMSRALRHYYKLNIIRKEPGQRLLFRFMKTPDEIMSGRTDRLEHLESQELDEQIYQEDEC

Regarding CCCGAC, the binding signal with FEV is 1.38 fold enrichment (6-mer frequency, TF over GST control); with ETV5, 1.31 fold enrichment (6-mer frequency, TF over GST control); with HSF1, 1.19 fold enrichment (6-mer frequency, TF over GST control); with SPIC, 1.53 fold enrichment (6-mer frequency, TF over GST control); in the experiment with ELF4, 1.29 fold enrichment (6-mer frequency, TF over GST control); in the experiment with ELK4, 1.43 fold enrichment (6-mer frequency, TF over GST control). The binding signal in the experiment with ETV2 was 1.46 fold enrichment (6-mer frequency, TF over GST control); with ELF3 it was 1.53 fold enrichment (6-mer frequency, TF over GST control); with CRX, 1.06 fold enrichment (6-mer frequency, TF over GST control); in the experiment with ETV1, 1.36 fold enrichment (6-mer frequency, TF over GST control); with ERF it was 1.29 fold enrichment (6-mer frequency, TF over GST control); in the experiment with ETV3L, 1.41 fold enrichment (6-mer frequency, TF over GST control). Further, the binding signal with ETS2 was 1.27 fold enrichment (6-mer frequency, TF over GST control); with SPDEF, 1.44 fold enrichment (6-mer frequency, TF over GST control); with ETV7, 1.37 fold enrichment (6-mer frequency, TF over GST control); in the experiment with ELF5, 1.38 fold enrichment (6-mer frequency, TF over GST control); with ETV3 it was 1.25 fold enrichment (6-mer frequency, TF over GST control); with ETV6, 1.42 fold enrichment (6-mer frequency, TF over GST control).
